# From PubChem BioAssay (NCATS)
# Records with an inconclusive call do not appear. A call without a number means that no potency is given here. Calls of active or inactive are those of the source. The call rests on the fitted dose curve; in most records, active means well fitted curve in the direction sought with a large enough effect; inconclusive means small, poorly fitted or top-dose-only effect, or another doubt; inactive means no such curve, though single readings can be large; an effect the other way counts as inactive or inconclusive.
# Legend:
# [1] = target: Phospholipid hydroperoxide glutathione peroxidase GPX4 (Homo sapiens) (UniProt P36969); assay: Primary qHTS Assay for Inhibitors of Recombinant Selenoprotein Glutathione Peroxidase 4 (GPX4) (AID 1845192); details: recombinant GPX4, GR-coupled NADPH fluorescence, 15 min; series mostly up to 50 µM; further: nearly all actives have a fitted effect of over 65% in size; further: potency means the concentration at half of the fitted maximal effect
# Sequence of Phospholipid hydroperoxide glutathione peroxidase GPX4 (Homo sapiens) (P36969 whole entry, looked up): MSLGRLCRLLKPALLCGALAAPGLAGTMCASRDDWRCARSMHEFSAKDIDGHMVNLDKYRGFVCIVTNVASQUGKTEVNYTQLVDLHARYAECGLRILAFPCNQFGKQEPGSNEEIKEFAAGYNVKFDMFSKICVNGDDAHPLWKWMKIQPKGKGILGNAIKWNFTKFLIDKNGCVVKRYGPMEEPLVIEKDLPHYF
# Method in brief: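 Steps: GPX4 plus compound, 30 min RT; add GR/GSH/NADPH master mix; start with cumene hydroperoxide; read 340/450 nm fluorescence at 0 and 15 min. Finals were 200 nM GPX4, 1 mM GSH, 0.5 mM CHP, 0.5 mM NADPH, 100 nM GR.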
# [2] = target: Glutathione peroxidase 1 (Homo sapiens) (UniProt P07203); assay: Primary qHTS Assay for Inhibitors of Recombinant Selenoprotein Glutathione Peroxidase 1 (GPX1) (AID 1845191); details: recombinant GPX1, GR-coupled NADPH fluorescence, 15 min; series mostly up to 48.8 µM; further: nearly all actives have a fitted effect of over 65% in size
# Sequence of Glutathione peroxidase 1 (Homo sapiens) (P07203 whole entry, looked up): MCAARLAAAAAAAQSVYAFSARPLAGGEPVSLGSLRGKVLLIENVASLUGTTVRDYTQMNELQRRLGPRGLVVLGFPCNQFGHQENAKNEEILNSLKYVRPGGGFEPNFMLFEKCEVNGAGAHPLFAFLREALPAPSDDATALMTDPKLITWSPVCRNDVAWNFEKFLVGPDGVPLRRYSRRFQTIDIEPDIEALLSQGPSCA
# Method in brief: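 GR-coupled readout: NADPH consumption tracked by fluorescence, ex 340/em 450 nm, at t=0 and after 15 min at RT. Final mix 10 nM GPX1, 1 mM GSH, 0.5 mM CHP, 0.5 mM NADPH, 100 nM GR, 0.01% BSA, following 30 min enzyme–compound preincubation.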
# [3] = target: Luciferin 4-monooxygenase (Photinus pyralis) (UniProt P08659); assay: Primary firefly luciferase (FLuc) qHTS assay for identification of artifact compounds. (AID 1845220); details: purified firefly luciferase, luminescence, 5 min; series mostly up to 54.1 µM; further: nearly all actives have a fitted effect of over 60% in size
# Method in brief: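 D-luciferin and ATP (10 uM each, final) in Tris acetate buffer pH 7.6 were incubated with compounds for 15 min at room temperature. The reaction was started with 10 nM Photinus pyralis luciferase and luminescence read after 5 min. Percent inhibition was fitted to a 4-parameter Hill equation.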
# [4] = Primary fluorescence-based thiol-reactive (MSTI) qHTS assay for identification of artifact compounds. (AID 1845221); details: MSTI thiol-reactivity probe, 1 h; series mostly up to 53.8 µM;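 further: thiol-reactive compounds lower the probe fluorescence signal; nearly all actives have a fitted effect of over 65% in size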
# Method in brief: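 In PBS pH 7.4 with 2% DMSO, each compound met 4 uM MSTI for one hour at ambient temperature, shielded from light, before fluorescence detection.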
# [5] = system: Nanoluciferase (engineered Oplophorus gracilirostris luciferase); assay: Primary Nanoluciferase (NLuc) qHTS assay for identification of artifact compounds. (AID 1845222); details: NLuc-conditioned medium, Nano-Glo luminescence, 5 min; series mostly up to 54.1 µM
# Method in brief: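 Diluted conditioned medium from NLuc-expressing S16 cells treated with compounds for 15 min at room temperature, then Nano-Glo substrate added; luminescence read after 5 min. Percent inhibition versus no-enzyme and DMSO controls fitted to 4-parameter Hill equation.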
SMILES,Potency [1],Potency [2],Potency [3],outcome [4],Potency [5]
Cc1cc(O)c2ccccc2c1O,inactive,–,–,–,–
NS(=O)(=O)c1ccc(-n2nc(C(F)(F)F)cc2-c2ccc(Cl)cc2)cc1,inactive,inactive,inactive,inactive,inactive
COC(=O)C1=C(C)NC(C)=C(C(=O)OCC(C)=O)C1c1ccccc1[N+](=O)[O-] (stereo unspecified),inactive,–,–,–,–
CC1(C)[C@@H](O[C@H]2O[C@H](C(=O)O)[C@@H](O)[C@H](O)[C@H]2O[C@@H]2O[C@H](C(=O)O)[C@@H](O)[C@H](O)[C@H]2O)CC[C@]2(C)[C@H]3C(=O)C=C4[C@@H]5C[C@@](C)(C(=O)O)CC[C@]5(C)CC[C@@]4(C)[C@]3(C)CC[C@@H]12,inactive,–,inactive,inactive,–
O=C(O)CC1CC(c2ccccc2)=NO1 (stereo unspecified),inactive,inactive,inactive,inactive,inactive
Cc1onc(-c2c(F)cccc2Cl)c1C(=O)N[C@@H]1C(=O)N2[C@@H]1SC(C)(C)[C@@H]2C(=O)O,inactive,inactive,inactive,inactive,inactive
C/C(=N\O)c1ccc(OCC(=O)N2CCCCC2)cc1,inactive,inactive,–,inactive,inactive
NC(=O)C(c1ccccc1)(c1ccccc1)[C@@H]1CCN(CCc2ccc3c(c2)CCO3)C1,inactive,inactive,–,–,–
Nc1ccn([C@H]2O[C@H](CO)[C@@H](O)C2(F)F)c(=O)n1,inactive,–,–,–,–
N.N.O=C(O)C1(C(=O)O)CCC1.[Pt],22.7 µM (active),inactive,–,–,–
COc1cc(CNC(=O)CCCC/C=C/C(C)C)ccc1O,inactive,inactive,inactive,inactive,inactive
CN1CCc2cc(NC(=O)Nc3cccnc3)ccc21,inactive,inactive,–,–,–
